A selection: hits, their analogues and other compounds. The true share with any hit is near 2%.
NPSR antagonist = blocks cAMP signaling of the human neuropeptide S receptor; CHO-NPSR cells, cAMP TR-FRET, antagonist mode; Potency, µM (top dose mostly 38.3 µM), without a hit: at the highest dose activity change, negative = inhibition, usual class: inhibitors; hit rate 1% among 220,000; further: potency means the concentration at half of the fitted maximal effect; on the % scale 0 is the no-effect control and ±100 the full control effect; nearly all actives have a fitted effect of over 50% in size
IL-2 act = activators of IL-2 | IL-2 activation reporter assay, cell-based qHTS; stimulated with anti-CD3/CD4/CD28 beads; in transgenic mouse T cells | activation, % (series mostly up to about 46 µM) | hit rate 0.065% among 360,000; in the data active means activation above about 50%; inconclusive means mostly about 30% to 49%; further: 0% is about no effect
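Unstimulated transgenic mouse T cells, 750 per well, received compound and, after 60 minutes, anti-CD3/anti-CD4 bead plus anti-CD28 stimulation. EGFP and DsRed were quantified after 18 hours.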
ClpP mod = qHTS Assay for Activators of ClpP; ATP-dependent Clp protease proteolytic subunit (Bacillus subtilis (strain 168)), P80244; purified B. subtilis ClpP, FRET peptide cleavage, 20 min; Potency, µM (series often up to 57.5 µM), for the others: at the highest dose activity change, negative = active; hit rate 1.9% among 340,000; AID 651965, 2013; active means well fitted falling curve with a large enough effect; inconclusive means small, poorly fitted or top-dose-only effect; inactive means no such curve, though single readings can be large or run the other way; further: potency means the concentration at half of the fitted maximal effect; the source files actives as falling curves though it sought activators and does not explain the sign; nearly all actives have a fitted effect of over 65% in size
Target sequence (P80244 whole entry, looked up): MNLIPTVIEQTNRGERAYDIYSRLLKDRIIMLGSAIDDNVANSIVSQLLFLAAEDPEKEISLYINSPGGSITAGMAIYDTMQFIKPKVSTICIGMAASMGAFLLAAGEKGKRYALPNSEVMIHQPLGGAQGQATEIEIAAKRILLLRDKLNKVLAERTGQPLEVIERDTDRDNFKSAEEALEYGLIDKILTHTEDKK
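Purified B. subtilis ClpP, 10 microg/mL final in Tris/HCl pH8 with KCl, BSA, glycerol and Tween-20, cleaved an Abz/nitrotyrosine-quenched decapeptide. Fluorescence (ex 320, em 430) was read at 0 and 20 min at room temperature. Delta was normalized to 5.8 microM ADEP and DMSO/no-enzyme controls.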
PKM2 activator = increases activity of human pyruvate kinase M2; purified PKM2, Kinase-Glo ATP luminescence, activation; response scale: 0% is enzyme alone, no compound; P14618; AID 1631; Potency, µM (highest dose often 57.5 µM), inactives show at the highest dose activation, most hits filed as activators; hit rate 0.34% among 260,000; further: potency means the concentration at half of the fitted maximal effect; on the % scale 0 is the no-effect control and ±100 the full control effect; nearly all actives have a fitted effect of over 55% in size
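hPK-M2, >95% pure; 0.1 mM ADP / 0.5 mM PEP final; imidazole pH7.2 buffer w/ 7 mM MgCl2, 50 mM KCl; 1 h RT; Kinase-Glo lum. Intermediate enzyme activity for dual inhibitor/activator qHTS.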
* = called active by the depositor; u = inconclusive; x = no result given; ! = repeats disagree; [ ] = another dose, or the depositor's remark. Unless noted, the call rests on the fitted dose curve; in most records, active means well fitted curve in the direction sought with a large enough effect; inconclusive means small, poorly fitted or top-dose-only effect, or another doubt; inactive means no such curve, though single readings can be large; an effect the other way counts as inactive or inconclusive.

SMILES	NPSR antagonist	IL-2 act	ClpP mod	PKM2 activator
CCN1C(=O)C2(C(C(=O)c3cc4ccccc4o3)=C(O)C(=O)N2CCCN2CCOCC2)c2ccccc21 (stereo unspecified)	7.9µM*	0	1%	1%
COCc1c(Br)c(C)[nH]c(=O)c1C#N	-5%[46.1 µM]	1	14µM*	0%
Cc1ccc(Nc2nc(CSc3nnc(-c4cccnc4)n3-c3ccccc3C)cs2)cc1	-14%	0	28µM*	-26%
Cc1cccc(N(CC(O)Cn2c3ccccc3c3ccccc32)S(=O)(=O)c2ccc(F)cc2)c1 (stereo unspecified)	x	x	32µM*	x
CSc1ccccc1NC(=O)CSc1nnc(COc2ccccc2)o1	x	1	x	4%
CCOC(=O)c1cnn(-c2nc3c(C)cccc3s2)c1C(F)(F)F	-21%[46.1 µM]	0	28µM*	-4%
CCOC(=O)CSc1nnc(-c2ccoc2C)n1-c1ccc(OCC)cc1	-19%[46.1 µM]	-3	-4%	40µM*
COc1ccc(C2c3c(ncn(CCCN4CCOCC4)c3=N)Oc3ccc4ccccc4c32)cc1OC (stereo unspecified)	10µM*	1	-3%	-1%
COc1ccc(NC(=O)CSc2nnc3ccc(-c4ccncc4)nn23)cc1	x	1	x	x
CN1OC[C@@H]2CN(C(=O)C(C)(C)C)[C@H](c3cccc(-c4ccccc4)c3)C[C@@H]21	x	0	2%	x
Cc1nc(Nc2ccncc2)c2oc3ccccc3c2n1	-9%[46.1 µM]	-3	14µM*	-3%
COc1cccc(-c2cc(C(=O)Nc3ccncc3)c3ccccc3n2)c1	x	-5	13µM*	0%
COc1cc(C(=O)Nc2cc(C)ccc2C)ccc1OCc1c(C)noc1C	x	0	x	x
COCCCNC(=O)c1cn(CC(C)C)c(=O)c2c1c1ccccc1n2C	-14%[46.1 µM]	-2	32µM*	0%
O=C(NCc1cccc(Cl)c1)c1ccc(-c2ccc(F)c(F)c2)c2ccoc12	x	0	16µM*	x
O=C(NCc1ccccc1F)Nc1nnc([C@@H]2C[C@H](O)[C@@H](CO)O2)s1	x	-1	0%	x
COc1ccc(-c2c(-c3cc(OC)cc(OC)c3)sc3ccc(OC)cc23)cc1	x	1	18µM*	x
CCCCN(C)Cc1cc(=O)oc2cc3c(cc12)CCCC3	16%[7.67 µM]	-1	14µM*	0%
Cn1c(C(=O)NCC2CCCO2)cc2c(=O)[nH]c3ccccc3c21 (stereo unspecified)	20%	0	22µM*	3%
O=C(/C=C/c1ccccc1Cl)c1ccccc(=O)c1O	10µM*	1	-3%	20%
Cc1nnc(NC(=O)CSc2ccc(-c3ccco3)nn2)s1	2%	-2	x	20µM*
CCN(CCCNC(=O)c1cc2c(=O)[nH]c3ccc(C)cc3c2s1)Cc1ccccc1	x	x	14µM*	x
COc1ccc(C(=O)N2CCN(C(=O)c3ccncc3)CC2)cc1	9%[46.1 µM]	-3	1%	-1%
COc1ccc2[nH]c3c(N4CCC(O)(c5cccc(C(F)(F)F)c5)CC4)ncnc3c2c1	u	4	32µM*	5%
CC(=O)Nc1ccc(NC(=S)NC(=O)c2ccc([N+](=O)[O-])cc2)cc1	3%	1	6.3µM*	2%
SMILES	NPSR antagonist	IL-2 act	ClpP mod	PKM2 activator
CCN1C(=O)C2(C(C(=O)c3ccc(C)o3)=C(O)C(=O)N2CCCN2CCOCC2)c2ccccc21 (stereo unspecified)	-8%[46.1 µM]	-2	0%	-16%
COc1ccc2c(c1OC)OCC2C (stereo unspecified)	x	-6	-6%	x
CCCNC(=O)CSc1nc(-c2ccc(OC)cc2)cc(C(F)(F)F)n1	x	x	3.2µM*	x
FC(F)(F)c1cccc(Cn2cnc(NC(=S)NCCc3ccccc3)n2)c1	-4%	-2	2%	19%
Cc1ccc(N(C(=O)COc2ccccc2C)S(=O)(=O)c2ccc(Cl)cc2)cc1	x	x	0.71µM*	x
COCCN(C(=O)COC(=O)c1oc2ccc(OC)cc2c1C)c1c(N)n(Cc2ccccc2)c(=O)[nH]c1=O	x	1	13µM*	x
OCCCc1nc2n(n1)C(c1cccs1)C=C(c1ccccc1)N2 (stereo unspecified)	-19%[46.1 µM]	x	x	2%
COc1ccc(CCNc2ncnc3c2cnn3-c2ccc(C)c(Cl)c2)cc1	x	x	-14%	x
CN1CCN(C(=O)c2cccc(NS(=O)(=O)c3ccc(Br)cc3)c2)CC1	x	0	0%	x
COc1ccc(-c2cc(C(F)(F)F)c3c(N)c(C(=O)NCCSC)sc3n2)cc1	x	119*	x	-2%

Bioassay records as filed in PubChem.
